Screening data as filed in PubChem BioAssay.
TbPYK inhibitor: inhibitors of Trypanosoma brucei pyruvate kinase; Q57TT1; TbPYK enzyme, Kinase-Glo Plus ATP luminescence, 45 min; Potency, µM (top dose mostly 76.8 µM), inactives show at the top dose activity, negative = inhibition, actives largely listed as inhibitors; 410,000 compounds, 0.12% hits; active = well fitted curve in the direction sought with a large enough effect; inconclusive = small, poorly fitted or top-dose-only effect, or another doubt; inactive = no such curve, though single readings can be large; an effect the other way counts as inactive or inconclusive; note: potency is the fitted concentration of half-maximal effect; % is set by controls: 0 for no effect and ±100 for the full control effect; nearly all actives have a fitted effect of over 50% in size
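ADP (130 uM final) triggers the TbPYK reaction after compound addition; incubation is 45 min at room temperature. Kinase-Glo Plus is then added and luminescence imaged. Normalized data are fitted to concentration-effect curves.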
LmPK inhibitor: blocks Leishmania mexicana pyruvate kinase activity; Q27686; purified LmPK, Kinase-Glo ATP luminescence, 1 h; Potency, µM (highest dose often 57.5 µM), without a hit: at the top dose activity change, negative = inhibition, usual class: inhibitors; 290,000 compounds, 0.37% hits; AID 1721; active = well fitted curve in the direction sought with a large enough effect; inconclusive = small, poorly fitted or top-dose-only effect, or another doubt; inactive = no such curve, though single readings can be large; an effect the other way counts as inactive or inconclusive; note: potency is the fitted concentration of half-maximal effect; % is set by controls: 0 for no effect and ±100 for the full control effect
Target sequence (Q27686 whole entry, looked up): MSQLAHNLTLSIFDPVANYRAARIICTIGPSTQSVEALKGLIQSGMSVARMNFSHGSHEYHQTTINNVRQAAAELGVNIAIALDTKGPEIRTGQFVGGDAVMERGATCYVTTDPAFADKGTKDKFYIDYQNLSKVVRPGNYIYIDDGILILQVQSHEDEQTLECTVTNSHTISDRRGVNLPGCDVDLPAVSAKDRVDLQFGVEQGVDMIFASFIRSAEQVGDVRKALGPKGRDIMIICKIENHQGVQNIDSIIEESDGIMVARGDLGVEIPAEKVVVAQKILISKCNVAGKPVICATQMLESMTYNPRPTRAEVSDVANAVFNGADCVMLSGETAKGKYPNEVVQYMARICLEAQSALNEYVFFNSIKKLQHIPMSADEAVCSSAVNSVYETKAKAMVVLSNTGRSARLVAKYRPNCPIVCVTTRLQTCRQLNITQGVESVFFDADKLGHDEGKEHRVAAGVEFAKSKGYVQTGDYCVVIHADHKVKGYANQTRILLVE
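0.1 nM LmPK, 0.5 mM PEP, 0.1 mM ADP; 50 mM imidazole pH 7.2, 7 mM MgCl2, 50 mM KCl; 1 h RT. Kinase-Glo luminescence readout, normalized to no-enzyme (full inhibition) and uninhibited wells.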
Shiga toxin inh: blocks Shiga toxin action in Vero cells; inhibition, % at 38.7 µM; Vero cells, Shiga toxin protein synthesis inhibition reporter; AID 2315; 290,000 compounds, 9.2% hits; in the data active = inhibition mostly above about 28%, no sharp cut-off; inactive = mostly below about 43%; note: 0% is about no effect
CHX counter: affects cycloheximide protein synthesis inhibition readout, counter-screen; cell reporter, cycloheximide protein synthesis inhibition counterscreen; max response, %; 300,000 compounds, 12% hits; AID 2314; in the data active = max response mostly above about 13%, no sharp cut-off; inactive = mostly below about 14%; note: read at 38.3 µM for the half of the compounds with a filed dose; 0% is about no effect
NS1 function inh: influenza NS1 inhibition. Potency, µM (highest dose often 46.1 µM), for the others: at the top dose activity, positive = more growth. 270,000 compounds, 0.4% hits; note: potency is the fitted concentration of half-maximal effect; actives are rising curves; nearly all actives have a fitted effect of over 50% in size
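Growth recovery, yeast-based: influenza A NS1 expressed in S. cerevisiae causes slow growth, and suppressors are detected by OD600. The parent strain without NS1 is used as positive control.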
SARS PLpro yeast: SARS-CoV PLP inhibition in yeast; AID 485353; S. cerevisiae expressing SARS-CoV PLpro, growth rescue; 330,000 compounds, 0.19% hits; Potency, µM (doses to about 32.9 µM), for inactives: at the highest dose activity, positive = growth rescue, most hits filed as activators; note: potency is the fitted concentration of half-maximal effect; 0% is about no effect; nearly all actives have a fitted effect of over 55% in size
* hit, by the source's call; u = inconclusive; x = no result given; [ ] = dose if it differs, or a comment. This excerpt belongs to a sample that is enriched for hits. Unless noted, calls come from the whole dose curve.

SMILES	TbPYK inhibitor	LmPK inhibitor	Shiga toxin inh	CHX counter	NS1 function inh	SARS PLpro yeast
Cc1cccc(/C(N)=N/OC(=O)N2CCOCC2)c1	0%	u	101*	24*	-2%	-19%
CC(C(=O)Nc1ccccc1Br)c1ccc([N+](=O)[O-])cc1 (centres undefined)	-2%	7%	-2	-2	3%	u
CN1CCCN(Cc2nc(-c3cccc(C(F)(F)F)c3)no2)CC1	8%	5%	5	16*	-1%	-2%
CSc1ncccc1C(=O)OCC(=O)Nc1ccc2c(c1)OCO2	1%	6%	35*	12	x	-4%
O=C(COc1ccc(Br)cc1)NCc1cn2ccccc2n1	3%	0%	-5	-4	0%	-1%
CC1CCCCN1CCCNC(=O)c1ccc2c(c1)sc1nc(-c3ccc(F)cc3)cn12 (centres undefined)	1%	x	x	x	x	x
CN1CCN(c2ccc(NC(=O)c3ccc(Br)o3)cc2)CC1	-10%	-3%	76*	30*	10%	13%
O=c1c2cnn(-c3ccc(F)cc3)c2ncn1Cc1ccccc1Cl	-5%	x	x	x	x	x
O=C1c2ccccc2C(=O)C1c1ccccn1	-4%	u	34	30*	-5%	0%
CCOC(=O)c1cc(-c2ccccc2)n(CCC(=O)Nc2nc3c(C)cccc3s2)c1C	6%[15.4 µM]	x	x	x	x	x
CCC1(c2ccc(Cl)cc2)NC(=S)N(c2ccccc2)N1 (centres undefined)	-25%	-2%	37	14*	9%	-8%
CS(=O)(=O)c1ccccc1-c1nnc(-c2ccc(Cl)cc2)o1	-4%	-3%	64*	19*	x	-3%
CS(=O)(=O)NCCNc1ccc(C(F)(F)F)cc1[N+](=O)[O-]	2%	-10%	-13	-1	4%	-1%
O=[N+]([O-])c1ccc(SCc2ccco2)cc1N1CCOCC1	8%	0%	54*	29*	x	2%
Cc1ccc(SCC(=O)O/N=C(\N)c2ccncc2)cc1	4%	0%	41	37*	-44%	-8%
COc1ccccc1C(C)NC(=O)c1ccc(S(=O)(=O)NCc2ccco2)cc1 (centres undefined)	3%	x	x	x	x	5%
O=C(Nc1ccc(Cl)cc1C(F)(F)F)c1cc(S(=O)(=O)NCc2ccccc2)ccc1F	-5%	x	x	x	x	x
CN(C(=O)c1ccc2c(=O)n3c(nc2c1)CCCCC3)c1cccc(Cl)c1	7%	2%	23	18*	8%	-2%
CCN(CC)C(=O)C(=O)Nc1ccc(Oc2ccccc2)cc1	-2%	5%	78*	24*	-1%	-2%
CC(=O)c1cnc2nc(SCc3ccc(C)cc3)nn2c1C	-2%	-2%	x	-2	-8%	-2%
CC(=O)c1ccc(N2CCN(S(=O)(=O)c3c(C(=O)N4CCCC4)c(C)n(C)c3C)CC2)cc1	8%	-1%	30	18	-12%	3%
Cc1ccc(N2N=C(c3ccc(F)cc3)CC2c2ccco2)cc1 (centres undefined)	-3%	10%	46*	30*	-5%	-2%
COc1cc2c(cc1NC(=O)Nc1ccccc1)oc1ccccc12	-6%	7%	20	1	-63%	-10%
CN(C)c1ncnc2c1ncn2[C@H]1CN(Cc2ccc(-c3ccccc3)cc2)C[C@@H](CO)O1	7%	x	x	x	x	x
COc1cccc(-c2nc(NCc3cccnc3)c3ccccc3n2)c1O	-5%	-3%	37	19*	0%	1%
SMILES	TbPYK inhibitor	LmPK inhibitor	Shiga toxin inh	CHX counter	NS1 function inh	SARS PLpro yeast
O=C(CCN1CCCC1)c1cccs1	-1%	12%	-6	6	5%	-1%
Nc1ccc(NC(=O)Nc2ccc(N)cc2)cc1	-1%	0%	29*	17*	7%	0%
COc1cc2c(cc1OC)C(COc1cccc(C(F)(F)F)c1)N(C(=O)c1ccc(S(=O)(=O)N3CCCC3)cc1)CC2 (centres undefined)	0%	x	x	x	x	x
COc1ccc(NC(=O)CSc2nnc(C3CCCCC3)o2)c(OC)c1	1%	-1%	20	-3	-10%	7%
Cc1cc(O)c(C(=O)/C=C/c2ccccc2)c(=O)o1	1%	-3%	44*	14	6%	1%
Cc1nn(-c2ccccc2)c(C)c1C(=O)NCCc1ccccc1	1%	0%	74*	33*	-4%	0%
Clc1ccsc1-c1ccnc(-n2cccc2)n1	8%	1%	52*	22*	-1%	-1%
Cc1ccccc1OCCOc1cccc(/C=N/NC(=O)Cc2nnc(N)s2)c1	-7%	3%	137*	38*	12%	-2%
COc1cc(NC(=O)c2c(F)cccc2F)nc(OC)n1	-2%	-4%	98*	33*	4%	2%
